Source: PubChem BioAssay AID1508600 (Functional Genomics Laboratory (NCATS/FGL), 2020)
Hit rate of the full screen: of about 53,000 sequences, about 3,700 (7%) were called active. Many of the other results were omitted from the sample, so actives are more common in it than they were. A number with no mark means an inactive call.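 Rule for the calls: active = gene knockdowns whose robust z-score for IL-1 alpha signal is at least 2 or at most -2, so actives lie on both sides; inactive = the rest.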

assay: Components of the Cytosolic LPS Sensing Pathway: Gene Identification via Genome-wide siRNA Screen; conditions: RAW264.7 macrophages, IL-1a HTRF, actives lie on both sides, screened at 100 nM (by protocol), cells primed 5 h with Pam3CSK4 first;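 note: robust z of the log signal after scaling to non-targeting control siRNA wells of the plate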
Method in brief: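 Knockdown: 100 nM siRNA, 48h, RAW264.7. Stimulation: Pam3CSK4 5 h, then LipidA via TransIT-TKO 24 h. Output: supernatant IL-1a HTRF, negative-control-normalized, log robust z-score; viability by CellTiter-Glo.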

Sequence	z-score
GGCCAAGGAUCCAUCUGUATT against Magee1	0.11
GGAGAUGAAAAAAACGAGCTT against Rxylt1	-0.222
CCUUGAACGAGAGUGCAUUTT against Pros1	-0.798
GCAAAGAAGUGUAUGUGUUTT against Olfr273	0.0336
GCACGUAGUAAGAUGUUACTT against Cnot9	-0.969
GGGUGCAUCCCAUUCUCUUTT against Pld1	-0.0755
GGGAUGGACAAGUUGUACUTT against Renbp	-0.101
GGAGAAGGGCUUUUCUGUUTT against Gbp5	-0.729
GGUCCACUUAGUGGCUUAATT against Atp5pb	-0.227
GCCCAGAUCAAUUUGAGCGTT against Grhl2	-0.674
GGAGUAUCGUAAUGCGGACTT against C4b	0.598
GGGAAGAGUUGGAUCGAUCTT against Shkbp1	-0.0675
CGGCUGCAUUUCAACAAGGTT against Snrpc	-1.92
GGUUCAAAUGUUCUCCAUATT against 9530080O11Rik	2.55 (active)
GGACUUGACCUCAAGGGAATT against Sox6	2.35 (active)
GCAUCGUUUGUGAGAAUUUTT against Perp	-0.61
GGACAAACUCCGAGACUCCTT against Utf1	-0.339
GCUACUGCCGGAAUUUGGUTT against Tiam1	0.497
GCUACAACAAGACAAAGUCTT against Tada1	1.84
GGUCCUCAAGAUCUUUGUGTT against Extl1	0.0445
GCAUGUUACUAGGAUAACUTT against Mup20	2.27 (active)
GGAGGAACAUAUGCUCAGATT against Lce1e	-2.99 (active)

Sequence	z-score
GGAAUAUUUUGCUUGUGUGTT against Dnmt3a	-0.925
CCUGAAUGGACAAACAGGATT against Gm6460	-0.193
GGGUUCAGGAGAACUAACUTT against Tmem40	-1.92
GGCCUUUUUUCUAUAUCUATT against Galnt3	-0.637
GGAUUCCUGUACAUAUAUUTT against Ube4b	-0.501
CGAAUUCAUACCAGUGUGCTT against Ndufa10	2.84 (active)
CCCAGAACGGGAUGAUUCUTT against Trex2	2.77 (active)
GGAGACUAUUUCAUCUACUTT against Tnfsf15	0.347
GGAAACCUGGAAACAGUUUTT against Apol7c	0.377
GCUGUUUUAGUAGAGGUAATT against Tsfm	-0.708
GGGUCAACUACUCACACUGTT against Crhr2	0.78
GGCUUCCAGUAAUGACAAUTT against Vwc2l	-1.67
GCUCGUUCUUCGACAUCUUTT against Stard3	-0.946
GCUGUCAAAUUAACCUGUGTT against Spin2c	-2.31 (active)
GGCUCCAUCAAGAAAAGUUTT against Usp21	0.681
GGAAGUUUUGUUCCUGCAUTT against Nars2	-0.0244
GCGAGAGAUCCCUCUGAAATT against Pigs	-0.284
GGUGAAUGGCAUGACCAUATT against Asb9	0.49
CCGCACAUGCUCUCAAAUATT against Polr3d	-1.25
GGUGACUGAAAUCAAACACTT against Il9r	-1.71
GCUCUCUCUCUUCUUACUGTT against Olfr1160	-2.16 (active)
GGAACUAAUGUGCAGGAGGTT against Suclg2	0.459

Sequence	z-score
CCUCACUGUGGUAACAUUATT against Olfr452	1.84
GGAAUAAUCCCAGAAUCAGTT against Stard6	0.0758
GGCGGGUUUGCUGAAUAACTT against Lrrc26	2.43 (active)
GUCACUCUUUUUUAUGGAATT against Olfr485	-1.48
GUCUUCUCUGCCUGUCUGATT against Lce3c	-0.0986
GCCAUUCUUUGAAAAGAGGTT against Ak8	-1.77
GGAUCUUUUCCAAAGAAAUTT against Dusp10	-0.409
GCGAAUUACUAUGUACCUATT against Sqor	1.75
GGAUGAGGACAAGUGCUCUTT against Agpat4	-3.47 (active)
GCCUGGAGACUACAUAUCCTT against Cdc20	-2.09 (active)
GCACAAUGGAAGGUGUCCUTT against Tas2r114	0.597
GGUCACAAACAGAUUAAUUTT against Ahcy	-0.404
GGACGUGUUCGGAAACCUATT against Psmc3ip	0.134
GACACCCUGUGACACCAAGTT against Sprr1b	-0.597
GCUAGACCAGAAGAAAGUATT against Gid8	-1.65
GCUCCUACAAAACAUCCGATT against A130079P16Rik	-2.12 (active)
GGUUAUCAAGAUUGCAUGUTT against Olfr853	-0.646
CCACACGUUCCAUUUCUCGTT against Hilpda	-2.65 (active)
GCUCAUCUUAUCCUCUAAGTT against Cts7	0.391
GGAGCCAUGCUAAGAGCAUTT against Dbil5	0.494
GCGAAAUCCUGGGCUACUCTT against Dyrk4	-0.32
GCAGGUACUGCGCUAUUAUTT against Atp13a2	-0.766

Sequence	z-score
GGCGUGAUCGCUCUCCAAUTT against Ncoa5	0.834
GGAGACAACCUGUACUCAGTT against Zfp352	-3.18 (active)
GGCCUCAAGUUGCUAUGCCTT against Mlxipl	-0.2
GGAAAUGUGGAAUACACCGTT against Prl7a2	1.39
GCAAUGCAAAAGAUGCCCUTT against Chchd7	0.0804
AGUCUCCAAAUGCAUUUAATT against Serpinb9g	-2.5 (active)
GGGCAAAGCCUUCAACCCUTT against Insl6	-0.038
GGAAUGUUACCCUUCAACUTT against Slc25a13	-0.0366
GGAGAGUAUCUGAAGUUUCTT against Jak2	1.8
GGUUACAGAGAGACAUCAUTT against Cdk5rap2	0.942
GGACAAGUGCCUCUCACCATT against Glis2	-3.25 (active)
GGGAUCUUUUACUCAUACUTT against Olfr862	-1.95
GCCAUGGGUCUCAGAAAGATT against Zxda	-0.247
GCUGUCCUGCCGUAAUAGATT against Oma1	-0.619
GGAAAAACUGAGAAAACUUTT against Lyrm1	-2.41 (active)
GGAAUAGGGAGGUAACCAGTT against Olfr1394	0.0525
GGACAUAUUGGAUGGUGAUTT against Usp2	-0.847
GCCGUGCAACACUUCUACATT against Esrrb	-0.471
GGCGGUCUUUAAGAUGCUCTT against Ubl7	2.12 (active)
CCUAUAGCAAUGGCAGCAGTT against Pkn1	-1.66
GGAUUGGAUAUUGAGAAGGTT against Rexo2	-1.72
GGAGGAAUACGUAUACUUCTT against Dipk1c	2.16 (active)

Sequence	z-score
GGACUUAAGUACAAAGAUCTT against Sap18	1.46
GGAAAAUUAAUAGCACAAGTT against Acot13	0.0633
GCAAUAGAAAAGUCCGUGGTT against Rbsn	-1.12
GGAGGGAGCAGAUUGAAACTT against Eri2	-0.281
GGAAUUCUCUAUACCAAGATT against P2ry10b	0.51
GGACUUCCCGAACUACAUATT against Zfp52	0.0339
GGACACAAUCCAGAACCAGTT against Angpt4	-0.189
GGCAGAGUUUGAAAAGAUCTT against Parp16	-1.42
GGAUUAUGGUCUCAUUGUCTT against Exd2	0.0549
CCACUAAUAGUCGUAGAAUTT against Dand5	0.535
GGCGAAUGGAAGAUAAUGCTT against Stxbp3	-0.233
GGACAAUCUGAUUCAAGUATT against Ms4a2	0.104
GCCUGAGAUCGUGAACACUTT against Ccdc159	-0.0179
GGCAGAUGUGUUUGCUUUUTT against Pbk	3.51 (active)
GGAGACUAAGGAGGUUUAUTT against Ruvbl1	0.494
GGGUUAGCAACUUCAAAUATT against Zmynd19	0.996
GCUGAUGUCUCAACCUAGATT against Zkscan2	-1.72
GCAUUUCGCCUCUUUCAUATT against Elac1	-0.405
GGCUGAUUCAUUUGGGAACTT against Olfr9	0.805
